This passage reports cytotoxicity results from PubChem BioAssay AID430 (Sanford-Burnham Center for Chemical Genomics, 2006).

About 1,100 (1.7%) of roughly 63,000 compounds were called active. Rule as the data show it: active = cytotoxicity above about 50%; inactive = the rest. Only a selection was taken, and actives are over-represented in it overall. Measured potencies and affinities stand elsewhere.

This assay can be described thus: HPDE-C7 pancreatic duct cell viability loss – fluorescence, HTS (AID 430).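 Also: cells exposed to compound for 48 hours before viability readout; 0% = vehicle and 100% = reference cytotoxic drug.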 The settings on record: HPDE-C7 pancreatic duct cells viability, at 10 µM, active compounds read high.
Take `Cc1cc(N2C(=O)C3C4C=CC(C4)C3C2=O)no1` (stereo not given): the cytotoxicity was -1% (inactive).

Turning to `COc1cccc(-c2cc(C(F)(F)F)nc(N3CCCCC3)n2)c1`, the cytotoxicity is -12.8% (inactive).

As to `COc1ccc(-n2c(Cc3cccn3C)nnc2SCC(=O)Nc2nccs2)cc1`, the cytotoxicity is 5.7% (inactive).

In the case of `COCCNC(=O)c1c(N)n(-c2cccc(C)c2)c2nc3ccccc3nc12`, the cytotoxicity is 9.2% (inactive).

With `CC(CN1CCOCC1)OC(=O)c1ccc2c(c1)OCCO2` (stereo not given), the cytotoxicity is 4.5% (inactive).

Take `Cc1ccc(OCCn2nc3ccccc3n2)c(C)c1`: the cytotoxicity was -1.3% (inactive).

For `Cc1ccc(C(N)=O)cc1S(=O)(=O)Nc1cccc(C)c1C`, the cytotoxicity is 18.4% (inactive).

In the case of `Cc1ccc(C(CC(=O)c2ccco2)SCCO)cc1` (stereo not given), the cytotoxicity is 99.5% (active).

For `Cc1ccc(S(=O)(=O)N2CCN(C(=O)CSc3nc4ccccc4o3)C2)cc1`, the cytotoxicity was -14.7% (inactive).

As for `NS(=O)(=O)c1ccc(NC=C2C(=O)OC3(CCCCC3)OC2=O)cc1`, the cytotoxicity was 6.2% (inactive).

Consider `COCCCNC(=O)CN(Cc1ccc(Cl)cc1)S(C)(=O)=O`, for which the cytotoxicity is -2.6% (inactive).

`CCOC(=O)c1[nH]c(C)c(C(=O)Nc2ccccc2F)c1C`: the cytotoxicity is 43.6% (inactive).

Consider `CCCSc1nc(C)cc(=O)[nH]1`, for which the cytotoxicity was 1.4% (inactive).

On to `C=CCn1c(SCC(=O)N2CCOCC2)nc2sc3c(c2c1=O)CCCC3`, for which the cytotoxicity was -1.2% (inactive).

On to `CSCCC(C(=O)Nc1ccc2c(c1)OCO2)N1C(=O)c2ccccc2C1=O` (stereo not given), for which the cytotoxicity is 0.6% (inactive).

As to `OCC(CO)(CO)N=Cc1cc(Br)ccc1O`, the cytotoxicity was 8.1% (inactive).

For `Cc1c(C(=O)NCCC2=CCCCC2)oc2ccc(S(=O)(=O)N3CCOCC3)cc12`, the cytotoxicity is 52.5% (active).

For the molecule `COc1ccc(-c2cc3ccccc3n2CC(O)CN2CCOCC2)cc1` (stereo not given), the cytotoxicity was -1.1% (inactive).

As for `Cc1ccc(F)cc1NC(=O)c1cccc(N(C)C)c1`, the cytotoxicity is -10.6% (inactive).

Consider `CCOc1ccc(S(=O)(=O)n2cnc3cc(C)c(C)cc32)cc1`, for which the cytotoxicity is 8.7% (inactive).

Take `CCOc1ccc(NC(=O)CN2C(=O)COc3ccc(Cl)cc32)cc1`: the cytotoxicity is -2% (inactive).

Consider `FC(F)(F)c1ccc2c(c1)nc1n2CCCC1`, for which the cytotoxicity is -20.5% (inactive).

With `Cc1nnc(Sc2nc(Sc3nnc(C)s3)nc(N3CCN(C)CC3)n2)s1`, the cytotoxicity is 81.3% (active).

Consider `O=C(c1cc(-c2ccco2)on1)N1CCN(c2ccccc2)CC1`, for which the cytotoxicity was 13.6% (inactive).

Take `COc1ccccc1NC(=O)C1=C(C)NC(SCC(=O)c2ccccc2)=C(C#N)C1c1ccco1` (stereo not given): the cytotoxicity was 33.9% (inactive).

With `COCCNS(=O)(=O)c1cccc2cccnc12`, the cytotoxicity is -7.9% (inactive).

On to `Cc1ccc(/C(O)=C2\C(=O)C(=O)N(c3cc(C)on3)C2c2cccc(Br)c2)cc1` (stereo not given), for which the cytotoxicity was 49.9% (inactive).

In the case of `Cc1cc(C(=O)Nc2sc3c(c2C#N)CCC3)no1`, the cytotoxicity is 53.5% (active).

As for `COc1cc(OC)cc(-c2nnc(Nc3nc4c(F)cccc4s3)o2)c1`, the cytotoxicity was 8.8% (inactive).

As to `C=C(C)COc1ccc(-c2[nH]ncc2-c2ccc(OC)c(OC)c2)c(O)c1`, the cytotoxicity was 13.3% (inactive).

`CCCn1c(C)cc(=O)c2cc(NC(=O)c3ccccn3)ccc21`: the cytotoxicity was 16.1% (inactive).

As for `Cc1cccc2cc3c(nc12)SC(=NCC1CCCO1)N(Cc1ccco1)C3` (stereo not given), the cytotoxicity is 53.7% (active).

On to `CN(C)S(=O)(=O)c1cccc(C(=O)Nc2ccc(Cl)cn2)c1`, for which the cytotoxicity was -15.5% (inactive).

On to `Cc1cccc(C(C)(C)C)c1OCCn1ccnc1`, for which the cytotoxicity was 8.6% (inactive).

`CC(C)C(c1nnnn1Cc1ccc2c(c1)OCO2)N1CCN(c2ccccc2)CC1` (stereo not given): the cytotoxicity is -9.2% (inactive).

As for `COc1cc2[nH]c(=O)n(CCC(=O)N3CCN(c4cccc(C)c4C)CC3)c(=O)c2cc1OC`, the cytotoxicity is 0.4% (inactive).

Regarding `COc1ccc(OC)c(S(=O)(=O)N(C)CC(=O)Nc2ccc3c(c2)OCCO3)c1`, the cytotoxicity was -1.4% (inactive).

Take `CCCCCn1c(CN2CCN(Cc3ccccc3)CC2)nc2c1c(=O)[nH]c(=O)n2C`: the cytotoxicity was 0% (inactive).

Turning to `CCOC(=O)C(Cc1c[nH]c2ccccc12)NC(=O)CNC(C)=O` (stereo not given), the cytotoxicity is 2.5% (inactive).

Turning to `COCCNC(=O)C(C)OC(=O)c1cc2occc2n1C` (stereo not given), the cytotoxicity was -3.5% (inactive).

For the molecule `Cc1cccc(Nc2nc(N)nc(CN3CCN(c4ccccc4)CC3)n2)c1`, the cytotoxicity is -13.2% (inactive).

With `O=C(NCCCN1CCCC1=O)NC12CC3CC(CC(C3)C1)C2`, the cytotoxicity was -16.8% (inactive).

`O=C1CC(c2ccco2)CC2=C1C1c3ccccc3C(=O)N1c1ccccc1N2` (stereo not given): the cytotoxicity is 64.9% (active).

For the molecule `CCOC(=O)c1c(C)noc1CP(=O)(c1ccccc1)c1ccccc1`, the cytotoxicity was 4.8% (inactive).

In the case of `CCC(c1nnnn1Cc1cccs1)N1CCN(c2nc3ccccc3s2)CC1` (stereo not given), the cytotoxicity is -1.9% (inactive).

As to `COc1ccc(S(=O)(=O)N(CC(=O)O)c2ccc(C)cc2)cc1`, the cytotoxicity was -20.8% (inactive).

On to `COc1ccc(CNC(=O)C2CCCN2S(=O)(=O)c2ccc(C)cc2)cc1` (stereo not given), for which the cytotoxicity is 9.7% (inactive).

In the case of `COc1ccc(N2CCN(C(=O)CSc3ccccc3N)CC2)cc1`, the cytotoxicity is -6.2% (inactive).

Turning to `CC(C)Cn1c(N)c(C(=O)NCc2cccs2)c2nc3ccccc3nc21`, the cytotoxicity was 63.9% (active).

`CS(=O)(=O)N1CCc2cc(S(=O)(=O)Nc3ccc4oc5c(c4c3)CCCC5)ccc21`: the cytotoxicity was 80% (active).

On to `CCOc1cc(NC(=O)c2ccco2)c(OCC)cc1NC(=O)Cc1ccc(OC)c(OC)c1`, for which the cytotoxicity is -12% (inactive).

Regarding `Cc1cc(NCCN2CCOCC2)n2ncc(-c3ccc(Cl)cc3)c2n1`, the cytotoxicity was 9.8% (inactive).

Turning to `COc1ccccc1C1C=C(c2ccc(C)cc2)Nc2nnnn21` (stereo not given), the cytotoxicity is -0.5% (inactive).

Consider `CCN(CC)C(=O)N1CCC(NC(=O)Cc2ccccc2)CC1`, for which the cytotoxicity is -6.6% (inactive).

In the case of `COC(=O)c1ccc(C)c(NS(=O)(=O)c2ccc(OC)cc2)c1`, the cytotoxicity was 68% (active).

As to `O=C(CN1CCN(c2ccccn2)CC1)Nc1ccc(OCc2ccccc2)cc1`, the cytotoxicity was 3.7% (inactive).

On to `C=COC(=O)CSc1nc(-c2cccs2)ccc1C#N`, for which the cytotoxicity is 26.7% (inactive).

For the molecule `CCC(C)NC(=O)NC1C(NC(=O)NC(C)CC)N(C)C(=O)N1C` (stereo not given), the cytotoxicity is -7.6% (inactive).

`O=C(NCc1cccnc1)C1CC(=O)N(c2ccc(Cl)cc2)C1` (stereo not given): the cytotoxicity is -7% (inactive).

Take `COc1cccc(C2=NOC(C(=O)NCc3ccco3)C2)c1` (stereo not given): the cytotoxicity is 40.7% (inactive).

Regarding `O=C(c1ccc2c(=O)n(-c3ccccc3)c(=O)[nH]c2c1)N1CCCCC1`, the cytotoxicity is -2.4% (inactive).

In the case of `COC(=O)/C=C/S(=O)(=O)c1ccc(NC(C)=O)cc1`, the cytotoxicity is 102% (active).

As to `CCOC(=O)COc1cccc2c(=O)n(CC(=O)NCc3ccc4c(c3)OCO4)ccc12`, the cytotoxicity is 60.6% (active).

Regarding `Cc1cc(C)c2c(=O)n(CC(=O)NCCCN3CCOCC3)sc2n1`, the cytotoxicity is 6.4% (inactive).

`CN1CCN(CCC(=O)N2c3ccccc3Sc3ccc(Cl)cc32)CC1`: the cytotoxicity is 17.5% (inactive).

In the case of `Cc1cc(C(=O)CSc2nnc(Nc3ccccc3)s2)c(C)n1CC1CCCO1` (stereo not given), the cytotoxicity was 2.6% (inactive).

With `Cc1nc(Nc2ccncc2)c2oc3ccccc3c2n1`, the cytotoxicity was -28.9% (inactive).

With `CCCCNc1cc(C)nc(NCc2ccccc2)n1`, the cytotoxicity was 84.4% (active).

As for `COC(=O)c1sc(NC(=O)Cc2cccs2)nc1C`, the cytotoxicity was -9.1% (inactive).

As to `Cc1csc(NC(=O)CSc2ncnc3c2cnn3-c2ccccc2Cl)n1`, the cytotoxicity was 19.7% (inactive).

`Cc1ccc(S(=O)(=O)Nc2ccc(NC(=O)CN3CCCCC3)cc2)cc1`: the cytotoxicity was -3% (inactive).

On to `CC(=O)Nc1ccc(C(=O)CSc2nc3ccccc3n2CC(=O)N2CCCC2)cc1`, for which the cytotoxicity was 5% (inactive).

As to `C=CCNc1nc(NCc2ccccc2)c(C#N)c2c1CN(C)CC2`, the cytotoxicity is 14.5% (inactive).

As for `Cc1ccccc1NC(=O)c1c(F)c(F)c(F)c(F)c1F`, the cytotoxicity is -10.5% (inactive).

In the case of `COC(=O)C1=C(O)CSC1=Nc1cccc(C(F)(F)F)c1`, the cytotoxicity is 6.1% (inactive).

Turning to `CC(=O)c1cccc(S(=O)(=O)NCC(c2ccco2)N2CCCCC2)c1` (stereo not given), the cytotoxicity was 1% (inactive).

`OC(CCN1CCCCC1)(c1ccccc1)C1CCCCC1` (stereo not given): the cytotoxicity is -15.8% (inactive).

`COc1ccc(NC(=O)CC2CCCCC2)cc1OC`: the cytotoxicity was -11.1% (inactive).

On to `Cc1ccc(-c2cc(-c3cccc(F)c3)n[nH]2)c(O)c1`, for which the cytotoxicity is 2.1% (inactive).

For `O=C1c2ccccc2C(=O)N1CCc1nc2ccccc2c(=O)n1CCCn1ccnc1`, the cytotoxicity was -20.5% (inactive).

For `CCCCc1ccc(NC(=O)CSC2=C(C#N)C(c3ccco3)C3=C(CCCC3=O)N2)cc1` (stereo not given), the cytotoxicity was 72.2% (active).

Consider `COc1cc(C2C(C#N)=C(N)Oc3cc(N)ccc32)cc(OC)c1OC` (stereo not given), for which the cytotoxicity is 58.5% (active).

Turning to `CCS(=O)(=O)C(=C(Nc1ccc(OC)cc1)Nc1ccc(OC)cc1)S(=O)(=O)CC`, the cytotoxicity was -21.8% (inactive).

As to `CCOC(=O)c1sc(NC(=O)c2cc3c(C)nn(-c4ccccc4)c3s2)nc1C`, the cytotoxicity is 4% (inactive).

`COc1ccc(-c2nnc3sc(-c4ccccn4)nn23)cc1`: the cytotoxicity was -5.5% (inactive).

Regarding `O=C(CN1C(=O)C2CC=C(Cl)CC2C1=O)N1CCOCC1` (stereo not given), the cytotoxicity was -3.5% (inactive).

Regarding `CC1=C(C)C(=O)NC(Nc2nc(C)c3cc(C)cc(C)c3n2)N1` (stereo not given), the cytotoxicity is 86.5% (active).

Consider `CCOC(=O)c1[nH]c(C)c(C(=O)Nc2cc(OC)ccc2OC)c1C`, for which the cytotoxicity was 43.5% (inactive).

On to `CCOC(=O)CSc1nnc2n(Cc3ccccc3)c(=O)c3c4c(sc3n12)CCC4`, for which the cytotoxicity was 22.6% (inactive).

As for `CCn1c(SCC(=O)N(Cc2ccccc2)C2CCS(=O)(=O)C2)nc2ccccc2c1=O` (stereo not given), the cytotoxicity was -7.3% (inactive).

On to `CC(=O)Nc1c2c3c(cccc3n(C)c1=O)C(=O)c1ccccc1-2`, for which the cytotoxicity was -6.7% (inactive).

`C=C(c1ccc(O)cc1)c1ccc(O)cc1`: the cytotoxicity is -12.8% (inactive).

Turning to `O=C(NC1CCCCC1)N1CCCCCC1`, the cytotoxicity is -4% (inactive).

With `COCCN1C(=O)C(=O)/C(=C(/O)c2ccc(OC(C)C)cc2)C1c1cccnc1` (stereo not given), the cytotoxicity is -2.7% (inactive).

Take `COc1ccc(-n2c(SCC(=O)c3c(N)n(C)c(=O)n(C)c3=O)nc3ccccc32)cc1`: the cytotoxicity was 6.1% (inactive).
